A short description of the assay: chemical genetic growth profiling, strain panel (AID 1159580).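 Further: tested at 20 µM; growth read once vehicle control cultures reached saturation at 30 °C; 1 = growth at the plate median or of vehicle wells; lower values mean less growth of the strain.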 The note with it: S. cerevisiae deletion strains, growth OD.
Where [1] appears, read: locus YAL040C, strain CLN3, hits give low values.
[2] abbreviates: locus YCL061C, strain MRC1 (second series), hits give low values.
[3] abbreviates: locus YDR150W, strain NUM1, hits give low values.
The mark [4] stands for this setting: locus YDR363W, strain ESC2, hits give low values.
Where [5] appears, read: locus YER002W, strain NOP16, hits give low values.
The mark [6] stands for this setting: locus YGR078C, strain PAC10, hits give low values.
The mark [7] stands for this setting: locus YMR263W, strain SAP30, hits give low values.
Where [8] appears, read: locus YNL128W, strain TEP1, hits give low values.
The mark [9] stands for this setting: locus YNL175C, strain NOP13, hits give low values.
Where [10] appears, read: locus YNL197C, strain WHI3, hits give low values.
Setting [11] is: locus YNL224C, strain SQS1, hits give low values.
The mark [12] stands for this setting: locus YOR083W, strain WHI5 (second series), hits give low values.
Where [13] appears, read: locus YPL241C, strain CIN2, hits give low values.

About 2,000 (36%) of roughly 5,500 compounds were called active. Roughly 18% stayed inconclusive and do not appear here. Some of the results follow. Values without a mark were called inactive. No stated cut-off is given here; in the data, active means normalized growth mostly below about 0.91 (no sharp cut-off); inconclusive means no clear call, values can overlap the other calls; inactive means mostly above about 0.92.

As to `COc1cc2nc(N3CCN(C(=O)OCc4ccccc4)C(C(=O)NC(C)(C)C)C3)nc(N)c2cc1OC` (stereo not drawn), the normalized growth reads like this: under setting [1], 0.999; under setting [2], 0.984; under setting [3], 0.997; under setting [4], 0.967; under setting [5], 1.14 [resistant] (active); under setting [6], 1.01. Besides, the normalized growth is 0.993 under setting [7]; 0.989 (locus YMR307W, strain GAS1, hits give low values); 1.08 under setting [8]; 1.02 under setting [9]; 1.03 under setting [10]; 1.03 under setting [11]. Besides, the normalized growth reads like this: (locus YNL322C, strain KRE1, hits give low values) 0.985; under setting [12], 1.07; under setting [13], 0.991.

Take `COc1cc2nc(N3CCN(C(=O)C4COc5ccccc5O4)CC3)nc(N)c2cc1OC` (stereo not drawn): the normalized growth runs as follows: under setting [1], 0.982; under setting [2], 0.985; under setting [4], 1.07; under setting [5], 1.01; under setting [6], 0.986; (locus YHR030C, strain SLT2, hits give low values) 1.03. The normalized growth (locus YHR079C, strain IRE1, hits give low values) was 0.981; the normalized growth (locus YJL095W, strain BCK1, hits give low values) is 0.983; the normalized growth (locus YJR066W, strain TOR1, hits give low values) was 0.968; the normalized growth (locus YLR113W, strain HOG1, hits give low values) is 0.999; the normalized growth under setting [7] is 1.01; the normalized growth under setting [8] was 1.01. The normalized growth is 0.99 under setting [9]; 0.939 (locus YNL183C, strain NPR1, hits give low values); 0.947 under setting [10]; 1.01 under setting [11]; 0.988 under setting [12]; 0.983 (locus YOR231W, strain MKK1, hits give low values). For the same compound, the normalized growth (locus YPL256C, strain CLN2, hits give low values) is 0.988.

Turning to `COc1cc2nc(N3CC=[N+](C(=O)c4ccco4)CC3)nc(N)c2cc1OC`, the normalized growth is, setting by setting: under setting [1], 1.02; under setting [2], 1; under setting [3], 1; under setting [4], 1.01; under setting [5], 1.01; under setting [6], 1.01. For the same compound, the normalized growth (locus YGR229C, strain SMI1, hits give low values) was 1.01; the normalized growth under setting [8] is 1; the normalized growth (locus YNL153C, strain GIM3, hits give low values) is 0.978; the normalized growth under setting [9] was 0.998; the normalized growth under setting [10] is 1.01; the normalized growth under setting [11] is 1.06. Further, the normalized growth was 1.01 under setting [12] and 1 under setting [13].
